Test results: the supplement of paper PMC7411054
Counter-ions that a name gives are not always drawn.

Columns and labels:
Conditions in all cases: treatment time: 24 h
A549-ACTB-RAB5A [1] = test: lowest phenotypically active concentration; higher = less potent
Outline: (§1)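 Two criteria together defined phenotypic activity: deviation and reproducibility. Deviation meant ≥3 of 4 wells beyond the 95th percentile of Euclidean distances in solvent control wells, and reproducibility meant a median replicate Pearson correlation above the 95th percentile of non-replicates. Wells had been treated for 24 h at 0.3, 1, 3 or 9 µM in fifteen gene-edited A549, HepG2 and WPMY1 reporter lines before live imaging.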

A549-GM130-SQSTM1 [2] = test: as above
Outline: as §1

A549-ACTB-RAB5A [3] = test: phenotypically active (imaging signature differs from DMSO and reproducible) at any of 0.3-9 uM (binary (1 = active, 0 = inactive)); higher = active
Outline: as §1

A549-CANX-COX4 = test: as above
Outline: as §1

A549-GM130-SQSTM1 [4] = test: as above
Outline: as §1

A549-TP53BP1-CLTA = test: as above
Outline: as §1

A549-TUBA1B-RELA [5] = test: as above
Outline: as §1

HepG2-ACTB-RAB5A = test: as above
Outline: as §1

HepG2-CANX-COX4 = test: as above
Outline: as §1

HepG2-GM130-SQSTM1 = test: as above
Outline: as §1

HepG2-TP53BP1-CLTA = test: as above
Outline: as §1

HepG2-TUBA1B-RELA = test: as above
Outline: as §1

WPMY1-ACTB-RAB5A [6] = test: as above
Outline: as §1

WPMY1-CANX-COX4 [7] = test: as above
Outline: as §1

WPMY1-GM130-SQSTM1 = test: as above
Outline: as §1

WPMY1-TP53BP1-CLTA = test: as above
Outline: as §1

WPMY1-TUBA1B-RELA = test: as above
Outline: as §1

A549-TUBA1B-RELA [8] = test: lowest phenotypically active concentration; higher = less potent
Outline: as §1

WPMY1-ACTB-RAB5A [9] = test: as above
Outline: as §1

WPMY1-CANX-COX4 [10] = test: as above
Outline: as §1

Compound | lowest phenotypically active concentration (A549-ACTB-RAB5A [1]) [µM] | lowest phenotypically active concentration (A549-GM130-SQSTM1 [2]) [µM] | phenotypically active (A549-ACTB-RAB5A [3]) | phenotypically active (A549-CANX-COX4) | phenotypically active (A549-GM130-SQSTM1 [4]) | phenotypically active (A549-TP53BP1-CLTA) | phenotypically active (A549-TUBA1B-RELA [5]) | phenotypically active (HepG2-ACTB-RAB5A) | phenotypically active (HepG2-CANX-COX4) | phenotypically active (HepG2-GM130-SQSTM1) | phenotypically active (HepG2-TP53BP1-CLTA) | phenotypically active (HepG2-TUBA1B-RELA) | phenotypically active (WPMY1-ACTB-RAB5A [6]) | phenotypically active (WPMY1-CANX-COX4 [7]) | phenotypically active (WPMY1-GM130-SQSTM1) | phenotypically active (WPMY1-TP53BP1-CLTA) | phenotypically active (WPMY1-TUBA1B-RELA) | lowest phenotypically active concentration (A549-TUBA1B-RELA [8]) [µM] | lowest phenotypically active concentration (WPMY1-ACTB-RAB5A [9]) [µM] | lowest phenotypically active concentration (WPMY1-CANX-COX4 [10]) [µM]
N#C/C(=C(/N)Sc1ccc(N)cc1)c1ccccc1C(F)(F)F | 3 | 3 | 1 (active) | 0 (inactive) | 1 (active) | 1 (active) | 0 (inactive) | 1 (active) | 1 (active) | 1 (active) | 1 (active) | 1 (active) | 0 (inactive) | 0 (inactive) | 0 (inactive) | 1 (active) | 0 (inactive) | – | – | –
Cc1ccc(NC2=CC(=O)c3sc(C)nc3C2=O)cc1 [Ryuvidine] | 9 | 9 | 1 (active) | 0 (inactive) | 1 (active) | 1 (active) | 1 (active) | 1 (active) | 0 (inactive) | 1 (active) | 1 (active) | 0 (inactive) | 1 (active) | 1 (active) | 1 (active) | 0 (inactive) | 1 (active) | 3 | 1 | 3
CC#CC(=O)N1CCC[C@H]1c1nc(-c2ccc(C(=O)Nc3ccccn3)cc2)c2c(N)nccn12 [acalabrutinib] | 9 | 9 | 1 (active) | 0 (inactive) | 1 (active) | 0 (inactive) | 0 (inactive) | 0 (inactive) | 0 (inactive) | 0 (inactive) | 0 (inactive) | 0 (inactive) | 0 (inactive) | 0 (inactive) | 0 (inactive) | 0 (inactive) | 0 (inactive) | – | – | –
O=C(O)Cc1cccc(OCCCN(Cc2cccc(C(F)(F)F)c2Cl)CC(c2ccccc2)c2ccccc2)c1 [GW 3965 hydrochloride] | 9 | – | 1 (active) | 1 (active) | 0 (inactive) | 0 (inactive) | 0 (inactive) | 0 (inactive) | 1 (active) | 0 (inactive) | 0 (inactive) | 1 (active) | 0 (inactive) | 0 (inactive) | 0 (inactive) | 0 (inactive) | 0 (inactive) | – | – | –
O=C([C@H](Cc1cccc(C(F)(F)F)c1)NS(=O)(=O)c1cc(F)c2c(c1)CCNC2)N1CCCC1 [(S)-PFI 2 hydrochloride] | 9 | 9 | 1 (active) | 0 (inactive) | 1 (active) | 0 (inactive) | 0 (inactive) | 0 (inactive) | 0 (inactive) | 0 (inactive) | 0 (inactive) | 0 (inactive) | 0 (inactive) | 0 (inactive) | 0 (inactive) | 0 (inactive) | 0 (inactive) | – | – | –
CCCNCC(O)COc1ccccc1C(=O)CCc1ccccc1 (stereo not drawn) [propafenone] | 9 | 9 | 1 (active) | 0 (inactive) | 1 (active) | 1 (active) | 1 (active) | 1 (active) | 0 (inactive) | 0 (inactive) | 0 (inactive) | 1 (active) | 1 (active) | 1 (active) | 1 (active) | 1 (active) | 0 (inactive) | 9 | 9 | 9
CCOP(=O)(OCC)C(=Cc1cc(C(C)(C)C)c(O)c(C(C)(C)C)c1)P(=O)(OCC)OCC | 9 | 9 | 1 (active) | 0 (inactive) | 1 (active) | 0 (inactive) | 0 (inactive) | 0 (inactive) | 0 (inactive) | 0 (inactive) | 0 (inactive) | 0 (inactive) | 0 (inactive) | 0 (inactive) | 0 (inactive) | 0 (inactive) | 0 (inactive) | – | – | –
NS(=O)(=O)c1nn2cc(-c3ccccc3)nc2s1 | 9 | 9 | 1 (active) | 0 (inactive) | 1 (active) | 1 (active) | 0 (inactive) | 1 (active) | 1 (active) | 1 (active) | 0 (inactive) | 1 (active) | 1 (active) | 0 (inactive) | 1 (active) | 1 (active) | 1 (active) | – | 9 | –
C[C@]1(O)C[C@@H](c2nc(-c3ccc4ccc(-c5ccccc5)nc4c3)c3c(N)nccn32)C1 [linsitinib] | 1 | ≤ 0.3 | 1 (active) | 0 (inactive) | 1 (active) | 1 (active) | 1 (active) | 1 (active) | 1 (active) | 1 (active) | 1 (active) | 1 (active) | 1 (active) | 1 (active) | 1 (active) | 1 (active) | 0 (inactive) | 3 | 9 | 9
C[C@H]1Oc2cc(cnc2N)-c2c(nn(C)c2C#N)CN(C)C(=O)c2ccc(F)cc21 | 3 | 1 | 1 (active) | 0 (inactive) | 1 (active) | 1 (active) | 1 (active) | 1 (active) | 1 (active) | 1 (active) | 1 (active) | 1 (active) | 0 (inactive) | 0 (inactive) | 0 (inactive) | 1 (active) | 0 (inactive) | 1 | – | –
COc1cc(OC)c2cc(-c3ccncc3)cnc2c1 [DMPQ dihydrochloride] | 9 | 9 | 1 (active) | 0 (inactive) | 1 (active) | 1 (active) | 0 (inactive) | 0 (inactive) | 1 (active) | 0 (inactive) | 0 (inactive) | 0 (inactive) | 0 (inactive) | 1 (active) | 0 (inactive) | 1 (active) | 0 (inactive) | – | – | 9
